PMC11062922 (Nature Chemical Biology, 2023)
Like-named read-outs stand apart in the source and are kept apart here.

Tested on: RET
Conditions: read-out: apparent Kd, n = 1

Substance: Lestaurtinib
- potency estimated from few doses (compound concentrations:100 nM and 1000 nM (sheet 'Lestaurtinib' of Supplementary Table 1),run:Lestaurtinib_02437_R2,Plate:MR007): 146 nM
- potency estimated from few doses (compound concentrations:100 nM and 1000 nM (sheet 'Lestaurtinib' of Supplementary Table 1),run:Lestaurtinib_02437_R3,Plate:MR007): 23.5 nM
- potency estimated from few doses (compound concentrations:100 nM and 1000 nM (sheet 'Lestaurtinib' of Supplementary Table 1),run:Lestaurtinib_02438_R1,Plate:MR008): 279 nM
- potency estimated from few doses (compound concentrations:100 nM and 1000 nM (sheet 'Lestaurtinib' of Supplementary Table 1),run:Lestaurtinib_02438_R2,Plate:MR008): 286 nM
- potency estimated from few doses (compound concentrations:100 nM and 1000 nM (sheet 'Lestaurtinib' of Supplementary Table 1),run:Lestaurtinib_02438_R3,Plate:MR008): 304 nM
- potency estimated from few doses (compound concentrations:100 nM and 1000 nM (sheet 'Lestaurtinib' of Supplementary Table 1),run:Lestaurtinib_02443_R1,Plate:MR009): 248 nM
- potency estimated from few doses (compound concentrations:100 nM and 1000 nM (sheet 'Lestaurtinib' of Supplementary Table 1),run:Lestaurtinib_02443_R3,Plate:MR009): 140 nM
- potency estimated from few doses (compound concentrations:100 nM and 1000 nM (sheet 'Lestaurtinib' of Supplementary Table 1),run:Lestaurtinib_02473_R2,Plate:MR010): 244 nM
- potency estimated from few doses (compound concentrations:100 nM and 1000 nM (sheet 'Lestaurtinib' of Supplementary Table 1),run:Lestaurtinib_02473_R3,Plate:MR010): 60 nM
- potency estimated from few doses (compound concentrations:100 nM and 1000 nM (sheet 'Lestaurtinib' of Supplementary Table 1),run:Lestaurtinib_02482_R1,Plate:MR011): 239 nM
- potency estimated from few doses (compound concentrations:100 nM and 1000 nM (sheet 'Lestaurtinib' of Supplementary Table 1),run:Lestaurtinib_02482_R3,Plate:MR011): 209 nM
- potency estimated from few doses (compound concentrations:100 nM and 1000 nM (sheet 'Lestaurtinib' of Supplementary Table 1),run:Lestaurtinib_02487_R2,Plate:MR012): 140 nM
- potency estimated from few doses (compound concentrations:100 nM and 1000 nM (sheet 'Lestaurtinib' of Supplementary Table 1),run:Lestaurtinib_02487_R3,Plate:MR012): 213 nM
- potency estimated from few doses (compound concentrations:100 nM and 1000 nM (sheet 'Lestaurtinib' of Supplementary Table 1),run:Lestaurtinib_02496_R1,Plate:MR013): 219 nM
- potency estimated from few doses (compound concentrations:100 nM and 1000 nM (sheet 'Lestaurtinib' of Supplementary Table 1),run:Lestaurtinib_02496_R3,Plate:MR013): 141 nM
- potency estimated from few doses (compound concentrations:100 nM and 1000 nM (sheet 'Lestaurtinib' of Supplementary Table 1),run:Lestaurtinib_02566_R1,Plate:MR014): 277 nM
- potency estimated from few doses (compound concentrations:100 nM and 1000 nM (sheet 'Lestaurtinib' of Supplementary Table 1),run:Lestaurtinib_02566_R3,Plate:MR014): 244 nM
- potency estimated from few doses (compound concentrations:100 nM and 1000 nM (sheet 'Lestaurtinib' of Supplementary Table 1),run:Lestaurtinib_02572_R3,Plate:MR015): 307 nM
- potency estimated from few doses (compound concentrations:100 nM and 1000 nM (sheet 'Lestaurtinib' of Supplementary Table 1),run:Lestaurtinib_02577_R1,Plate:MR016): 242 nM
- potency estimated from few doses (compound concentrations:100 nM and 1000 nM (sheet 'Lestaurtinib' of Supplementary Table 1),run:Lestaurtinib_02577_R2,Plate:MR016): 142 nM
- potency estimated from few doses (compound concentrations:100 nM and 1000 nM (sheet 'Lestaurtinib' of Supplementary Table 1),run:Lestaurtinib_02577_R3,Plate:MR016): 218 nM
- potency estimated from few doses (compound concentrations:100 nM and 1000 nM (sheet 'Lestaurtinib' of Supplementary Table 1),run:Lestaurtinib_02584_R3,Plate:MR017): 142 nM
- potency estimated from few doses (compound concentrations:100 nM and 1000 nM (sheet 'Lestaurtinib' of Supplementary Table 1),run:Lestaurtinib_02601_R2,Plate:MR018): 235 nM
- potency estimated from few doses (compound concentrations:100 nM and 1000 nM (sheet 'Lestaurtinib' of Supplementary Table 1),run:Lestaurtinib_02601_R3,Plate:MR018): 62.4 nM
- potency estimated from few doses (compound concentrations:100 nM and 1000 nM (sheet 'Lestaurtinib' of Supplementary Table 1),run:Lestaurtinib_02606_R1,Plate:MR019): 211 nM
- potency estimated from few doses (compound concentrations:100 nM and 1000 nM (sheet 'Lestaurtinib' of Supplementary Table 1),run:Lestaurtinib_02624_R1,Plate:MR020): 141 nM
- potency estimated from few doses (compound concentrations:100 nM and 1000 nM (sheet 'Lestaurtinib' of Supplementary Table 1),run:Lestaurtinib_02624_R3,Plate:MR020): 229 nM
- potency estimated from few doses (compound concentrations:100 nM and 1000 nM (sheet 'Lestaurtinib' of Supplementary Table 1),run:Lestaurtinib_02724_R1,Plate:MR021): 275 nM
- potency estimated from few doses (compound concentrations:100 nM and 1000 nM (sheet 'Lestaurtinib' of Supplementary Table 1),run:Lestaurtinib_02724_R2,Plate:MR021): 268 nM
- potency estimated from few doses (compound concentrations:100 nM and 1000 nM (sheet 'Lestaurtinib' of Supplementary Table 1),run:Lestaurtinib_02724_R3,Plate:MR021): 153 nM
- potency estimated from few doses (compound concentrations:100 nM and 1000 nM (sheet 'Lestaurtinib' of Supplementary Table 1),run:Lestaurtinib_02741_R1,Plate:MR023): 279 nM
- potency estimated from few doses (compound concentrations:100 nM and 1000 nM (sheet 'Lestaurtinib' of Supplementary Table 1),run:Lestaurtinib_02741_R2,Plate:MR023): 279 nM
- potency estimated from few doses (compound concentrations:100 nM and 1000 nM (sheet 'Lestaurtinib' of Supplementary Table 1),run:Lestaurtinib_02741_R3,Plate:MR023): 315 nM
- potency estimated from few doses (compound concentrations:100 nM and 1000 nM (sheet 'Lestaurtinib' of Supplementary Table 1),run:Lestaurtinib_02748_R1,Plate:MR024): 135 nM
- potency estimated from few doses (compound concentrations:100 nM and 1000 nM (sheet 'Lestaurtinib' of Supplementary Table 1),run:Lestaurtinib_02748_R2,Plate:MR024): 269 nM
- potency estimated from few doses (compound concentrations:100 nM and 1000 nM (sheet 'Lestaurtinib' of Supplementary Table 1),run:Lestaurtinib_02765_R1,Plate:MR026): 320 nM
